Consider 9 compounds from PubChem BioAssay (NCI).

Structures are written as SMILES. This is part of a sample that, as a whole, favours compounds with a hit. Of some 83,000 tested, about 20% had one in any assay.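 Single-dose data. Exposure time 48 hours. Values below 10 considered active.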 Values without a mark were called inactive. The source made the active and inactive calls.

Test in all cases: NCI-60 one-dose screen, 48 h (100 = growth as untreated, 0 = no growth, -100 = all killed)
Details in all cases: 10 µM

The test system of experiment [1] is HCT-15 colon.
The subject of experiment [2] is HT29 colon.
Experiment [3] concerns SNB-75 CNS.
Experiment [4] relates to U251 CNS.
The subject of experiment [5] is PC-3 prostate.
For experiment [6], the system named is SK-MEL-5 melanoma.
For experiment [7], the system named is UACC-62 melanoma.
For experiment [8], the system named is LOX IMVI melanoma.
Experiment [9] concerns SK-MEL-28 melanoma.
For experiment [10], the system named is SK-MEL-2 melanoma.
For experiment [11], the system named is SN12C renal.
For experiment [12], the system named is UO-31 renal.
Experiment [13] relates to TK-10 renal.
In experiment [14] the test system is ACHN renal.
Experiment [15] deals with CAKI-1 renal.
In experiment [16] the test system is A498 renal.
Experiment [17] deals with CCRF-CEM leukemia.
The subject of experiment [18] is MOLT-4 leukemia.
Experiment [19] has as its system EKVX NSCLC.
For experiment [20], the system named is SNB-19 CNS.

With `COc1ccc(N2CCN(c3nc(-c4ccccc4)c(C#N)c(=O)[nH]3)CC2)cc1`, the growth is 99.4% in [1]; 108% in [2]; 73.2% in experiment [3]; 95.6% in experiment [4]; 87.2% in experiment [5]; 96.4% in experiment [6]. In addition, the growth in experiment [7] is 94.8%; in experiment [8], 99.4%; in experiment [9], 110%; in experiment [10], 120%; in experiment [11], 96.7%; in experiment [12], 71.4%. The growth is 115% in experiment [13]; 99% in [14]; 98.6% in experiment [15]; 87.9% in experiment [16]; 80.1% in [17]; 93.5% in experiment [18].
In the case of `Cc1nc(N)sc1Sc1nc2ccc(Cl)cc2c(=O)n1-c1ccc(Oc2ccccc2)cc1`, the growth in experiment [1] is 55.4%; in experiment [2] it was 55.9%; in experiment [3] it was 96%; in experiment [4], 77.2%; in experiment [5] it was 48.9%; in [6], 76.1%. Further, the growth in [7] was 63.9%; in experiment [8], 75.5%; in experiment [9], 95.1%; in [10], 96.9%; in experiment [11], 73.9%; in experiment [12] it was 61.8%. Also, the growth in experiment [13] is 89%; in [14] it was 78.5%; in experiment [15], 73.5%; in experiment [16] it was 39.9%; in experiment [17], 41.5%; in experiment [18], 44.3%.
For the compound `CCc1ccc(Nc2cc(C)nc3nc(C)nn23)cc1`, the growth is -3.95% (active) in experiment [1]; -76.3% (active) in experiment [2]; 29.6% in [3]; -98.9% (active) in [4]; 1.4% (active) in experiment [5]; -99.1% (active) in experiment [7]. In addition, the growth in [8] is -98.2% (active); in experiment [9] it was -98% (active); in [10], 14.5%; in [11] it was 26.2%; in [12], 13.4%; in experiment [13], -6.1% (active). In addition, the growth in experiment [14] is -2.86% (active); in [15] it was 0.395% (active); in experiment [16] it was 34.7%; in experiment [17] it was -10.6% (active).
`CCOC(=O)c1cc2c(n1Cc1cc(OC)cc(OC)c1)-c1oncc1CC2`: the growth in experiment [1] was 21.9%; in experiment [2], 5.66% (active); in experiment [3], -0.349% (active); in experiment [5], 27.4%; in [6], 24.6%; in experiment [7], 40.3%. The growth in [8] was 49.5%; in experiment [9] it was 33.8%; in experiment [10], 26.7%; in experiment [19], 34.5%; in experiment [11] it was 40.9%; in experiment [12], 19.4%. The growth in [13] is 53.2%; in experiment [14], 47.1%; in experiment [15], 29.2%; in [16], 24.9%; in experiment [17] it was 13.2%; in experiment [18], 23.6%.
For `O=C(NNC(=O)c1ccncc1)Nc1ccc([N+](=O)[O-])cc1`, the growth in experiment [1] was 101%; in experiment [2], 99.5%; in [20], 107%; in experiment [4], 113%; in experiment [5] it was 103%; in experiment [6], 112%. The growth is 113% in experiment [7]; 101% in experiment [8]; 127% in [9]; 95.8% in experiment [10]; 91.6% in [19]; 114% in experiment [11]. Besides, the growth in experiment [12] was 89.6%; in experiment [13] it was 106%; in [14] it was 101%; in experiment [15], 96.5%; in [16] it was 115%; in experiment [17] it was 107%. Also, the growth in experiment [18] is 81.2%.
In the case of `O=c1[nH]c(=O)n(C2C[C@@H](O)[C@@H](CO)O2)cc1F` (stereo partly specified), the growth in experiment [1] was 39%; in experiment [2] it was 27.2%; in experiment [3] it was 20.3%; in [4] it was 34.2%; in [5], 44%; in experiment [6], -69% (active). Also, the growth in [7] was 13.9%; in experiment [8], 14.1%; in [9], 37.9%; in experiment [10] it was 57.3%; in experiment [19] it was 70.7%; in [12] it was 10.5%. Further, the growth is 35.5% in experiment [13]; 31.6% in experiment [15]; 15.8% in experiment [16]; 29.1% in experiment [17]; 32.5% in [18].
As to `COc1cc(N=C2C(=O)N(Cc3ccccc3)c3ccccc32)cc(OC)c1OC`, the growth in experiment [1] was 95.3%; in [2], 103%; in [3], 82.6%; in experiment [4], 94.2%; in experiment [5] it was 97.8%; in [6], 94.2%. Moreover, the growth was 90.8% in experiment [7]; 86.9% in experiment [8]; 113% in [9]; 98.3% in experiment [10]; 101% in experiment [19]; 99.6% in experiment [11]. Moreover, the growth in [12] is 77.3%; in [13] it was 112%; in experiment [14], 97.4%; in experiment [15], 83.8%; in experiment [16], 108%; in experiment [17], 29.5%. For the same compound, in experiment [18], the growth is 96.9%.
Take `CC(C)OCc1cc(CN2CCN(c3cccc(Cl)c3)CC2)c(O)c2ncccc12`: the growth in experiment [1] was 4.08% (active); in experiment [2], -17.1% (active); in experiment [3], -25.3% (active); in experiment [4] it was -37.8% (active); in experiment [5], -0.0543% (active); in [6] it was -85.2% (active). Also, the growth in experiment [7] was -61.2% (active); in [8], -73.3% (active); in experiment [9] it was -2.34% (active); in experiment [10], -59.1% (active); in experiment [11], -4.06% (active); in experiment [12] it was -6.8% (active). Also, the growth in experiment [13] was 5.04% (active); in experiment [14], 10.1%; in experiment [15] it was -49.9% (active); in [16] it was -62.7% (active); in [17], -13.4% (active); in experiment [18] it was -48.6% (active).
Regarding `CCCCCCCOc1cccc(/C=C2/C(=O)N=C3SCCCN32)c1`, the growth was 60.8% in experiment [1]; 63.9% in [2]; 75.1% in experiment [3]; 51% in [4]; 70.4% in experiment [5]; 63.7% in experiment [6]. Besides, the growth was 54.9% in [7]; 44.9% in [8]; 82.3% in experiment [9]; 83% in [10]; 74.2% in [19]; 61.9% in experiment [12]. The growth was 75.7% in experiment [13]; 79.2% in experiment [14]; 84.9% in [15]; 97.6% in [16]; 60.4% in experiment [17]; 50.2% in [18].
